log2 fold change data for 37 targets are collected here from the supplement of paper PMC10849652.

The full data set covers some 7,900 targets. This sample favours those with a hit. About 0.6% of all pairs of compound and target were hits. Unmarked numbers belong to inactive results.

Sequence of UniProt Q8N8N7 (Q8N8N7 whole entry, looked up): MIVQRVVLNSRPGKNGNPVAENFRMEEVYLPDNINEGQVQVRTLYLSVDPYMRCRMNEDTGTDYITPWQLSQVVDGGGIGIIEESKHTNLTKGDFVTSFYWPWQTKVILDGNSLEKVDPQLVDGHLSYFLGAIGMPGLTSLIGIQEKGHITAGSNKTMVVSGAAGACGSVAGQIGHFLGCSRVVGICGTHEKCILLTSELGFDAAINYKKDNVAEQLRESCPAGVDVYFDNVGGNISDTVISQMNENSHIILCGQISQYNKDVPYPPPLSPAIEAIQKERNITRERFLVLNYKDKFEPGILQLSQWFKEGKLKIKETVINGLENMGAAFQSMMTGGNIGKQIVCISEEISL
Sequence of UniProt O95602 (O95602 whole entry, looked up): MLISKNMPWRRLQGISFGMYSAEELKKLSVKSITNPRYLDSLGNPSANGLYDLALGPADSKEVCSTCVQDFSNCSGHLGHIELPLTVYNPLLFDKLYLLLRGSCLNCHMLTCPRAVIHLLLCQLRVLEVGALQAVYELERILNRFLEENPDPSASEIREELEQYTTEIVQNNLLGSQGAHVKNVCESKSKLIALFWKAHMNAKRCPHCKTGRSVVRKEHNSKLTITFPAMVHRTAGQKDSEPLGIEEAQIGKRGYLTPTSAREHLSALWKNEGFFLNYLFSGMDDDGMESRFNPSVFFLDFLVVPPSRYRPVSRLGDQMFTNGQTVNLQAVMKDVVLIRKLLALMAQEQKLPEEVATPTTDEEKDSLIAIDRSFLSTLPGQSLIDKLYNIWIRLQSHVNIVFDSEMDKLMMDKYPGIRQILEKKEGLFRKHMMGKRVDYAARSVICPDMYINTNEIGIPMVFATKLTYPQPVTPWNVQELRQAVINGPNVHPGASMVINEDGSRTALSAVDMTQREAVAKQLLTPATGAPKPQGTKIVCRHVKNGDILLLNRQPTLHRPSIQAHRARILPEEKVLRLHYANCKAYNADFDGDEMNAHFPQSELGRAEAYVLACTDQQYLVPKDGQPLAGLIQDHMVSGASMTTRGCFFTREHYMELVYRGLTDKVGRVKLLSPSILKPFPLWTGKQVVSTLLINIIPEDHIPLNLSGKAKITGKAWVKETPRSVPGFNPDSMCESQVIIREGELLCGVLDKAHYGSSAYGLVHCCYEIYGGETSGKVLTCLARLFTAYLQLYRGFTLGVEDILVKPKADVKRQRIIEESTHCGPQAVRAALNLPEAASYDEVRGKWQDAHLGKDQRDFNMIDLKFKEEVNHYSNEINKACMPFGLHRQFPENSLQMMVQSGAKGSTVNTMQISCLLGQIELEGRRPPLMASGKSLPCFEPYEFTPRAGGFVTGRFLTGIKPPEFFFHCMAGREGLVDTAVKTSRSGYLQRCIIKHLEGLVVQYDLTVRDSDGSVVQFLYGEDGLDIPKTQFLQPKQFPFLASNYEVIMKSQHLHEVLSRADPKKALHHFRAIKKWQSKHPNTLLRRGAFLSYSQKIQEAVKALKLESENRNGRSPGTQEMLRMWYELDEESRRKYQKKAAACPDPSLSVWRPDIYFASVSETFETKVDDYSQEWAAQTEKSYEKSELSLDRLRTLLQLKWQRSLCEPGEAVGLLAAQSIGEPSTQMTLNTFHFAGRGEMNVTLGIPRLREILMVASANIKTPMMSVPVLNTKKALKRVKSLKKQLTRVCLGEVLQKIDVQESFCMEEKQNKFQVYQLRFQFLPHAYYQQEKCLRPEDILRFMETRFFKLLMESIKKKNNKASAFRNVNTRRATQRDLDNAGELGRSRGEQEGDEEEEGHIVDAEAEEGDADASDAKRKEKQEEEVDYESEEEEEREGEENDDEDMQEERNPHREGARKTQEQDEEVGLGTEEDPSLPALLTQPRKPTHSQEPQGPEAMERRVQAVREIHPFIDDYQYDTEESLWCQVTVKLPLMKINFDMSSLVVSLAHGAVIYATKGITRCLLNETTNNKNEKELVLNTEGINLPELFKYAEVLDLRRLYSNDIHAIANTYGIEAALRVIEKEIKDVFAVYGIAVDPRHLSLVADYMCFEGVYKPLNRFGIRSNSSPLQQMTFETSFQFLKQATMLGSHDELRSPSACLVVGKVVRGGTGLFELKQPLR
Sequence of UniProt O15067 (O15067 whole entry, looked up): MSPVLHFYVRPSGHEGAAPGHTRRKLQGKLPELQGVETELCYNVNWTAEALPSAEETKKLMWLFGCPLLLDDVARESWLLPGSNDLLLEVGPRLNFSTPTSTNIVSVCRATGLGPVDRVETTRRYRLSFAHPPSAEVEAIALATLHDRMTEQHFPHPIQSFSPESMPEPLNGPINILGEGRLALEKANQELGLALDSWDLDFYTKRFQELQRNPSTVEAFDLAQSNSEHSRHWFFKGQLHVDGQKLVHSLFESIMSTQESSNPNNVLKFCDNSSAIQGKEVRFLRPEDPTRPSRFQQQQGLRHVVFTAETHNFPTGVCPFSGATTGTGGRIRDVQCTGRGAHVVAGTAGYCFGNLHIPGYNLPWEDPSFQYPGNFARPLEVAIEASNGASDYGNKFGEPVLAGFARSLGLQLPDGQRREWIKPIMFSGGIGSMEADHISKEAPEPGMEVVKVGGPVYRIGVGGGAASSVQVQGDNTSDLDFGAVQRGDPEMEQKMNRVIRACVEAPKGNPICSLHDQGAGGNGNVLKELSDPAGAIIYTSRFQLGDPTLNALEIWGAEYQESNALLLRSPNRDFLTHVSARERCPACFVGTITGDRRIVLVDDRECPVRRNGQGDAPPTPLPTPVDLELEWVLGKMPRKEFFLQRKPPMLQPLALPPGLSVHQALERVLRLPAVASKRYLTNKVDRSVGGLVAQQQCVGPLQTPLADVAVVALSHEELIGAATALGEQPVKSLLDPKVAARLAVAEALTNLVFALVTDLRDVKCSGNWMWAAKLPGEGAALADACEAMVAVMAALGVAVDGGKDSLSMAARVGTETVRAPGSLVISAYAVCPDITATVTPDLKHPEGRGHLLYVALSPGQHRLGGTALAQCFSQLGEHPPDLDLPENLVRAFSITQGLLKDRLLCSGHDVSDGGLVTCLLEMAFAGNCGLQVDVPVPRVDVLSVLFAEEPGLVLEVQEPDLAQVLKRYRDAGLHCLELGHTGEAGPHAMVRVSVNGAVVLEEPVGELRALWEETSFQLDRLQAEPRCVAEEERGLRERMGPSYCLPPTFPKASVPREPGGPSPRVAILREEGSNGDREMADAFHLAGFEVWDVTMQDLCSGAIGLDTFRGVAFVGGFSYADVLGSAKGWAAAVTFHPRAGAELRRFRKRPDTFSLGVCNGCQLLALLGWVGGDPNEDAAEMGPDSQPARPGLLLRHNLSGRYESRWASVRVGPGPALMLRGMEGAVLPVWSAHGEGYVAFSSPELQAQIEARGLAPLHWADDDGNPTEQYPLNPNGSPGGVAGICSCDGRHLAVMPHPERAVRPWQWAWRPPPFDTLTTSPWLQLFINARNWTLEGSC
Sequence of UniProt Q01970 (Q01970 whole entry, looked up): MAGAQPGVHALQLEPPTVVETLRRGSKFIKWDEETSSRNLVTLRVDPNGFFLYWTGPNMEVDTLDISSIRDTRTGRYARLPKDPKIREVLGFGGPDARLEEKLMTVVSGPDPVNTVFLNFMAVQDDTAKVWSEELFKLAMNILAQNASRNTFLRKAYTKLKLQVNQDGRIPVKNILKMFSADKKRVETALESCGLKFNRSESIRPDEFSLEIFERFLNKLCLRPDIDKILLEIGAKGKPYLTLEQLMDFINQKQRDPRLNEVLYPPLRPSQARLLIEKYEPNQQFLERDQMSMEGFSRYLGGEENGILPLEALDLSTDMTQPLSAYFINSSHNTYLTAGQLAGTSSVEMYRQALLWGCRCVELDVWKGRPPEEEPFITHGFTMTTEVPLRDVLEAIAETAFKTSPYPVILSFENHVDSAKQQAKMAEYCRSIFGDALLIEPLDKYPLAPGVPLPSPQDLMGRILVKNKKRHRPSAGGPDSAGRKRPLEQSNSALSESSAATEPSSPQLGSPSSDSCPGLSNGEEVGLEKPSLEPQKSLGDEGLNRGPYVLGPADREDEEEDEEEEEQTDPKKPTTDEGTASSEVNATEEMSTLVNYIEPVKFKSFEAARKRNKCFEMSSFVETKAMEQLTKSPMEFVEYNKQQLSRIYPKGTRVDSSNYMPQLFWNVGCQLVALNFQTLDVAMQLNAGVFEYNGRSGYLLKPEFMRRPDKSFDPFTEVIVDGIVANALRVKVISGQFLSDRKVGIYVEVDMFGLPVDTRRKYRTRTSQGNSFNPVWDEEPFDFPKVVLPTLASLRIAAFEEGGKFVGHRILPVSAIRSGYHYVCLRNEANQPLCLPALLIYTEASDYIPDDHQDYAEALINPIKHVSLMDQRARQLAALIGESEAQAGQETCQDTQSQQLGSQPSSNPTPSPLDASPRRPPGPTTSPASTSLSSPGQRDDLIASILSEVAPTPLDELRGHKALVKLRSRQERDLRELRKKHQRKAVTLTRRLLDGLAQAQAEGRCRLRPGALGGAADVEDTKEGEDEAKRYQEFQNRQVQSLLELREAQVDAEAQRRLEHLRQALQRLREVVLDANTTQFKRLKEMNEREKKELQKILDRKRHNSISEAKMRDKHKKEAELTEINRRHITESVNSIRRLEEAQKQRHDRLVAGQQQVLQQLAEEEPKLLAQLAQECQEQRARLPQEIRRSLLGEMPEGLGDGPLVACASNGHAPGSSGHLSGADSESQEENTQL
Sequence of UniProt Q9Y5Y5 (Q9Y5Y5 whole entry, looked up): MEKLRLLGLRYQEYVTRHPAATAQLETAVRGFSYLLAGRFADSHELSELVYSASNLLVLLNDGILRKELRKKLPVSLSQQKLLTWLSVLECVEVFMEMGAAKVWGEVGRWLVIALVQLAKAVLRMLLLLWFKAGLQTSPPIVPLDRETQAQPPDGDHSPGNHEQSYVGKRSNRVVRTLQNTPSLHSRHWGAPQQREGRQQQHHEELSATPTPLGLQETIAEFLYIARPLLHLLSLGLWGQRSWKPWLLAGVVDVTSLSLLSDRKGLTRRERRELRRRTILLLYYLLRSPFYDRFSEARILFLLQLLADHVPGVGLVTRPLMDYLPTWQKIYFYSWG
Sequence of UniProt Q9Y2Y1 (Q9Y2Y1 whole entry, looked up): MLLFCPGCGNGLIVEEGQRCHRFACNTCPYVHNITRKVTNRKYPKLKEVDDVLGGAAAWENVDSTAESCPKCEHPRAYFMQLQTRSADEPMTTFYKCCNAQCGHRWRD

Compound in the first assay: CN1CCN(CCOc2cc(OC3CCOCC3)c3c(Nc4c(Cl)ccc5c4OCO5)ncnc3c2)CC1 [saracatinib]
As to the kind of experiment: log2 fold change, soluble protein after heating vs DMSO (PISA); higher = thermal stabilisation; K562 cells, 10 uM, 30 min; active = over 0.2 and 3.5 SD of the protein, either way, in both replicates (recomputed). The procedure, abridged: (§1)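 K562 cells at 2×10^6 cells/mL were given 10 μM compound for 30 min. Aliquots then went through 3 min of heating across 48°C-58°C, were pooled, and were extracted in PBS with 0.5% NP-40 at 4°C, and the supernatant after 21,000xg for 90 min was quantified by TMTpro 16plex LC-MS/MS with channel sums equalised. Thermal stability relative to control samples, from duplicates, is given as log2 fold change.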
For the target PYGB (UniProt P11216), the log2 fold change is 0.012.

For the target PLCB3 (UniProt Q01970), the log2 fold change was -0.044.

As to POLR2M (UniProt P0CAP2), the log2 fold change was 0.061.

With PEX16 isoform 2 (UniProt Q9Y5Y5), the log2 fold change was 0.038.

For PTPA (UniProt A6PVN8), the log2 fold change was 0.21.

For the target PARN (UniProt O95453), the log2 fold change is -0.013.

Regarding PKM (UniProt P14618), the log2 fold change is 0.012.

Take PRIM1 (UniProt P49642): the log2 fold change is -0.109.

Consider PCK2 (UniProt Q16822), for which the log2 fold change is 0.021.

For POLR2G (UniProt P62487), the log2 fold change was 0.041.

For the target PTDSS1 (UniProt P48651), the log2 fold change was -0.011.

For PHKA2 (UniProt P46019), the log2 fold change is 0.032.

PISD (UniProt Q9UG56): the log2 fold change is -0.095.

Consider PIP4P1 isoform 2 (UniProt Q86T03), for which the log2 fold change was 0.014.

Consider PGGT1B (UniProt P53609), for which the log2 fold change was 0.

Consider PCLAF (UniProt Q15004), for which the log2 fold change is 0.057.

As to POLR3K (UniProt Q9Y2Y1), the log2 fold change is 0.052.

For POLR2K (UniProt P53803), the log2 fold change is -0.024.

For PCBP1 (UniProt Q15365), the log2 fold change was 0.009.

With PCNT (UniProt O95613), the log2 fold change is -0.06.

PTGR2 (UniProt Q8N8N7): the log2 fold change was 0.021.

Take PLIN2 (UniProt Q99541): the log2 fold change is -0.033.

As for PDCD6 (UniProt O75340), the log2 fold change was 0.038.

As for PYGL (UniProt P06737), the log2 fold change was 0.063.

POTEI (UniProt P0CG38): the log2 fold change was 0.108.

Turning to POLR1A (UniProt O95602), the log2 fold change was -0.027.

With POMP (UniProt Q9Y244), the log2 fold change was 0.075.

With PPP2R5E (UniProt Q16537), the log2 fold change was -0.077.

As for PSMA3 (UniProt P25788), the log2 fold change was 0.012.

Regarding PRPF3 (UniProt O43395), the log2 fold change was -0.023.

Regarding PNPLA8 (UniProt Q9NP80), the log2 fold change is 0.022.

For the target PRMT3 (UniProt O60678), the log2 fold change was 0.021.

As to PRIM2 (UniProt P49643), the log2 fold change is -0.013.

For the target PFAS (UniProt O15067), the log2 fold change was -0.043.

PARL (UniProt Q9H300): the log2 fold change was 0.056.

As for PDPK1 (UniProt O15530), the log2 fold change was -0.008.

Regarding PTPA (UniProt Q15257), the log2 fold change is 0.009.

Compound in another assay: CN1CCN(c2nc(C3=C(c4c[nH]c5ccccc45)C(=O)NC3=O)c3ccccc3n2)CC1 [sotrastaurin]
Described as above. The procedure, abridged: as §1
Take PYGB (UniProt P11216): the log2 fold change is -0.142.

With PLCB3 (UniProt Q01970), the log2 fold change is -0.039.

Regarding POLR2M (UniProt P0CAP2), the log2 fold change was 0.019.

Turning to PEX16 isoform 2 (UniProt Q9Y5Y5), the log2 fold change was -0.02.

For PTPA (UniProt A6PVN8), the log2 fold change was 0.003.

Take PARN (UniProt O95453): the log2 fold change was -0.008.

Turning to PKM (UniProt P14618), the log2 fold change is 0.024.

For the target PRIM1 (UniProt P49642), the log2 fold change is -0.111.

Take PCK2 (UniProt Q16822): the log2 fold change is -0.003.

Turning to POLR2G (UniProt P62487), the log2 fold change is -0.016.

Regarding PTDSS1 (UniProt P48651), the log2 fold change is 0.006.

Regarding PHKA2 (UniProt P46019), the log2 fold change was -0.085.

In the case of PISD (UniProt Q9UG56), the log2 fold change is 0.061.

Consider PIP4P1 isoform 2 (UniProt Q86T03), for which the log2 fold change was -0.108.

For PGGT1B (UniProt P53609), the log2 fold change is 0.121.

For PCLAF (UniProt Q15004), the log2 fold change was 0.057.

With POLR3K (UniProt Q9Y2Y1), the log2 fold change was -0.049.

POLR2K (UniProt P53803): the log2 fold change was 0.032.

For PCBP1 (UniProt Q15365), the log2 fold change was -0.073.

Regarding PCNT (UniProt O95613), the log2 fold change is 0.115.

Consider PTGR2 (UniProt Q8N8N7), for which the log2 fold change was 0.009.

For PLIN2 (UniProt Q99541), the log2 fold change is -0.243.

Regarding PDCD6 (UniProt O75340), the log2 fold change is -0.014.

Regarding PYGL (UniProt P06737), the log2 fold change is -0.006.

Turning to POTEI (UniProt P0CG38), the log2 fold change was 0.066.

As to POLR1A (UniProt O95602), the log2 fold change was -0.151.

POMP (UniProt Q9Y244): the log2 fold change was 0.035.

For the target PPP2R5E (UniProt Q16537), the log2 fold change was 0.012.

Consider PSMA3 (UniProt P25788), for which the log2 fold change was 0.038.

For PRPF3 (UniProt O43395), the log2 fold change was -0.114.

For PNPLA8 (UniProt Q9NP80), the log2 fold change is 0.052.

In the case of PRMT3 (UniProt O60678), the log2 fold change is -0.046.

Consider PRIM2 (UniProt P49643), for which the log2 fold change was -0.192.

Turning to PFAS (UniProt O15067), the log2 fold change was 0.

As to PARL (UniProt Q9H300), the log2 fold change is 0.019.

Regarding PDPK1 (UniProt O15530), the log2 fold change was 0.034.

On to PTPA (UniProt Q15257), for which the log2 fold change is 0.068.
